From PubChem BioAssay
Active and inactive are the calls of the source.

What was measured:
[1] = tested on: Wnt5a (protein binding on small-molecule microarray); assay: Wnt5a binders on small-molecule microarray, primary screen, biophysical, 635/667 nm fluorescence (AID 1142); conditions: 635 nm fluorescence, higher = more signal;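 also: fluorescence read at 667 nm with signal to noise per printed feature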
[2] = cell viability in Huh7 cells, primary screen, cytotoxicity control for HCV replication inhibitor project, CellTiter-Glo luminescence, basal, 48 h (AID 1143); conditions: Huh7 HCV replicon, higher = more signal, called active from +8 up or from −8 down;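 also: Huh7 hepatoma cells carrying a hepatitis C replication reporter with no stimulus; test concentration not given here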
[3] = CREB reporter modulators without forskolin, primary screen, cell-based, PC12, CRE-LacZ reporter, unstimulated (AID 1145); conditions: no forskolin, luminescence, 4.5 h, higher = more signal, called active from +8 up or from −8 down
[4] = CREB reporter modulators under forskolin, primary screen, cell-based, PC12, CRE-LacZ reporter, forskolin-stimulated (AID 1146); conditions: luminescence, 4.5 h, higher = more signal, called active from +8 up or from −8 down;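 also: PC12 cells with 6xCRE LacZ reporter stimulated by forskolin 10 µM; beta-galactosidase reporter signal reflecting CREB driven transcription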
[5] = biological target: Streptavidin (Streptomyces avidinii) (UniProt P22629); assay: streptavidin binders on small-molecule microarray, primary screen, artefact control for SMM compound annotation, biophysical, 635/667 nm fluorescence (AID 1147); conditions: streptavidin binding, higher = more signal;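 also: signal reflects streptavidin binding to arrayed compounds as a control protein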
[6] = small-molecule binders of probe aInhba, primary screen, biochemical, small-molecule microarray, 635/667 nm fluorescence (AID 1148); conditions: higher = more signal;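 also: score merges 667nm spot fluorescence with signal-to-noise for antibody binding to printed compounds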
Torsin-1A (Homo sapiens) [7] = biological target: Torsin-1A (Homo sapiens) (UniProt O14656); assay: torsin A binders from cell lysate, primary screen, small-molecule microarray, wild-type, 635/667 nm (AID 1149); conditions: COS7 hTOR1A-WT lysate, 635 nm fluorescence, higher = more signal
Torsin-1A (Homo sapiens) [8] = biological target: Torsin-1A (Homo sapiens) (UniProt O14656); assay: small-molecule binders of mutant TOR1A in lysate, primary screen, cell lysate, small-molecule microarray, COS7 lysate, 635/667 nm fluorescence (AID 1150); conditions: COS7 hTOR1A mutant lysate, 635 nm fluorescence, higher = more signal;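 also: score pools 667 nm emission and signal to noise measuring lysate protein binding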
[9] = tested on: Sonic hedgehog protein (Shh); assay: small-molecule binders of Shh protein, primary screen, biochemical, small-molecule microarray, 635/667 nm fluorescence (AID 1151); conditions: small-molecule microarray binding, 635 nm fluorescence; higher = more signal;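 also: Shh protein binding to compounds spotted on small-molecule microarray slides; score combines spot fluorescence intensity with signal-to-noise across triplicate slides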
[10] = E. coli DRC41 culture turbidity changes, primary screen, E. coli filamentation inducer project, strain DRC41, OD650, 48 h (AID 1152);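 also: E. coli MC1000 strain DRC41 lacking acrAB efflux pump and sulA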; conditions: E. coli DRC41 (acrAB sulA), higher = more signal, called active from +8 up or from −8 down
[11] = small-molecule binders of probe aLefty1, primary screen, biochemical, small-molecule microarray, 635/667 nm fluorescence (AID 1153); conditions: higher = more signal;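 also: score merges spot fluorescence with signal-to-noise ratio from the scanned slide images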
[12] = PSAC antagonists in infected red cells, primary screen, cell-based, P. falciparum Indochina, OD700, 1 h (AID 1154); conditions: P. falciparum Indochina infected RBC osmotic lysis, higher = more signal, called active from +8 up or from −8 down
[13] = PSAC antagonists in infected red cells, primary screen, cell-based, P. falciparum Indochina, OD700, 2 h (AID 1155);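 also: lysis reports solute entry through the parasite surface anion channel PSAC; channel blockers reduce lysis of infected cells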; conditions: P. falciparum Indochina infected erythrocytes, osmotic lysis OD700; higher = more signal, called active from +8 up or from −8 down
[14] = osmotic lysis modulators in infected erythrocytes, primary screen, PSAC antagonist project, cell-based, P. falciparum Indochina, OD700, 3 h (AID 1156); conditions: higher = more signal, called active from +8 up or from −8 down
[15] = PSAC antagonists in infected red cells, primary screen, cell-based, P. falciparum Indochina, OD700, 18 h (AID 1157); conditions: P. falciparum Indochina infected erythrocytes, osmotic lysis OD700, 18 h; higher = more signal, called active from +8 up or from −8 down
[16] = modulators of S6 phosphorylation in cells, primary screen, cell-based, A549, cytoblot, luminescence, serum-stimulated (AID 1158); conditions: A549 phospho-S6 cytoblot, 5 h, higher = more signal;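 also: serum-stimulated A549 lung adenocarcinoma cells; signal is phosphorylated S6 detected by cytoblot immunostaining with HRP secondary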
[17] = biological target: NADPH oxidase 2 (Homo sapiens) (UniProt P04839); assay: NOX2-dependent H2O2 signal modulators, primary screen, NOX inhibitor project, cell-based, HEK293-NOX2, PMA-stimulated, Amplex Red fluorescence (AID 1159); conditions: 45 min, higher = more signal, called active from +8 up or from −8 down; also: test concentration not given here
[18] = biological target: NADPH oxidase 4 (Homo sapiens) (UniProt Q9NPH5); assay: NOX4-dependent H2O2 signal modulators, primary screen, NOX inhibitor project, cell-based, HEK293-NOX4, tetracycline-induced, Amplex Red fluorescence (AID 1160); conditions: 45 min, higher = more signal, called active from +8 up or from −8 down
[19] = biological target: NADPH oxidase 5 (Homo sapiens) (UniProt Q96PH1); assay: NOX5-dependent H2O2 signal modulators, primary screen, NOX inhibitor project, cell-based, HEK293-NOX5, Amplex Red fluorescence (AID 1161); conditions: HEK293-NOX5, ionomycin, 45 min, higher = more signal
Sequence of NADPH oxidase 5 (Homo sapiens) (Q96PH1 whole entry, looked up): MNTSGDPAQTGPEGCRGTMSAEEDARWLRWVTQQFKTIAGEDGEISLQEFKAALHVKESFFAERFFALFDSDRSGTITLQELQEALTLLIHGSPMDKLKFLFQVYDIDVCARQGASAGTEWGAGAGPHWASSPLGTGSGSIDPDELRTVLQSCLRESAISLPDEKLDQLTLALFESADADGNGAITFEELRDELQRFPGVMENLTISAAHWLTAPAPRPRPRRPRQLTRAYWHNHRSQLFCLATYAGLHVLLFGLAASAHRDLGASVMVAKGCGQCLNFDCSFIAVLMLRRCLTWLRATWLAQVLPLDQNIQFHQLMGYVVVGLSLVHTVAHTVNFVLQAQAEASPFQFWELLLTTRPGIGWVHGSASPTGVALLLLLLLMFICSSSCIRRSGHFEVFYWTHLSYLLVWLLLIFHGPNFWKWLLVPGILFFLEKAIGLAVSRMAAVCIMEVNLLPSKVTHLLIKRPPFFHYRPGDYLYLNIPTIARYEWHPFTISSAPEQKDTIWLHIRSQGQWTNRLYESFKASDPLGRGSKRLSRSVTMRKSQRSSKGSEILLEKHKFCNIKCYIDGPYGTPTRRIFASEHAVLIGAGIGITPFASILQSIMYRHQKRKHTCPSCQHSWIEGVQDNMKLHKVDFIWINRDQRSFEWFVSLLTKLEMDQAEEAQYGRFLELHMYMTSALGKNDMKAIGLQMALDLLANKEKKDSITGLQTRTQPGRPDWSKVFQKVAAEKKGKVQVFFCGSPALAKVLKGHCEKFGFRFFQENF

Sequence of Torsin-1A (Homo sapiens) (O14656 whole entry, looked up): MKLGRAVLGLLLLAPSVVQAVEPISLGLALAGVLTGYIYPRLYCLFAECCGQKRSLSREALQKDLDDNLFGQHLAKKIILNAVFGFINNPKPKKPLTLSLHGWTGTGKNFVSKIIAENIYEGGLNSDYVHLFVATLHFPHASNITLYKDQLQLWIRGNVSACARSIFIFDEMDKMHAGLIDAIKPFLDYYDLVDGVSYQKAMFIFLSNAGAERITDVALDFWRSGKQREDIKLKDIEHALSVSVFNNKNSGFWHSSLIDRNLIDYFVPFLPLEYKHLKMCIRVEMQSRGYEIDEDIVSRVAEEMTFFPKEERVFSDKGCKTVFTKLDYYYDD
Sequence of NADPH oxidase 2 (Homo sapiens) (P04839 whole entry, looked up): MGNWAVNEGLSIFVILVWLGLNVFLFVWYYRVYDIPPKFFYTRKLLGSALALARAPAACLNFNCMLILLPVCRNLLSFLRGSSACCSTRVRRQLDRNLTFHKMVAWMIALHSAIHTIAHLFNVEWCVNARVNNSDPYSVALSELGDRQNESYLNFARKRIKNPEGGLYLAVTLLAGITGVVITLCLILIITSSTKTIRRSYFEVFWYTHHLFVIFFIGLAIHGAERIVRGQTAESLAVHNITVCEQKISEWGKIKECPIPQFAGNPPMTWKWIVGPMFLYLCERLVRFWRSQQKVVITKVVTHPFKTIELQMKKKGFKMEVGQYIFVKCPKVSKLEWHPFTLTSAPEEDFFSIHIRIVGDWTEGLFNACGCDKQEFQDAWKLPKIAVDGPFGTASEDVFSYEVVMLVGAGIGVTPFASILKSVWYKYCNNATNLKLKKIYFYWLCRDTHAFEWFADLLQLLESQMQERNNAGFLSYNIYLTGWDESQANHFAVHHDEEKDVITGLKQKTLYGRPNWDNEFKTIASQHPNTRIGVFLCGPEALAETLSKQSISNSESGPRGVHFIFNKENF
Sequence of Streptavidin (Streptomyces avidinii) (P22629 whole entry, looked up): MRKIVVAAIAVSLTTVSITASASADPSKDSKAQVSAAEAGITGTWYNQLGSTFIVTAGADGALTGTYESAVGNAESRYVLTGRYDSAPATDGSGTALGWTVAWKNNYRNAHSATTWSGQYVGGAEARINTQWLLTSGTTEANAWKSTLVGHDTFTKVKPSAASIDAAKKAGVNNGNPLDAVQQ
Sequence of NADPH oxidase 4 (Homo sapiens) (Q9NPH5 whole entry, looked up): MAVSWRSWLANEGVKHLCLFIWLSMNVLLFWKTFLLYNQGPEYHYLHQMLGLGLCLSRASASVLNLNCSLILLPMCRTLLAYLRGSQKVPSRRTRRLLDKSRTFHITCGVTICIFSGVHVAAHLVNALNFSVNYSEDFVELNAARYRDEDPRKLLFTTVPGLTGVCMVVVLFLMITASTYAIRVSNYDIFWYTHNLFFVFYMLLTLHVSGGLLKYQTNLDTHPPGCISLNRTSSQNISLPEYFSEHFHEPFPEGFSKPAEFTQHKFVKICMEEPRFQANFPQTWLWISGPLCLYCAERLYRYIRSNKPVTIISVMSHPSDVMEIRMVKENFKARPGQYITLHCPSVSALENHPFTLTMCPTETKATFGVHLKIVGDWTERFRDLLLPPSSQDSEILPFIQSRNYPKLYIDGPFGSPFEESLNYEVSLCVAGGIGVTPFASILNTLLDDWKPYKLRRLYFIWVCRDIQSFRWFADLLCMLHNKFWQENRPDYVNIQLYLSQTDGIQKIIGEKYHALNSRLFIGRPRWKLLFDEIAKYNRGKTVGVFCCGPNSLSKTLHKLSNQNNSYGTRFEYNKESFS

Row | SMILES | composite z-score [1] | z-score [2] | z-score [3] | z-score [4] | composite z-score [5] | composite z-score [6] | composite z-score (Torsin-1A (Homo sapiens) [7]) | composite z-score (Torsin-1A (Homo sapiens) [8]) | composite z-score [9] | z-score [10] | composite z-score [11] | z-score [12] | z-score [13] | z-score [14] | z-score [15] | z-score [16] | z-score [17] | z-score [18] | z-score [19]
1 | O=[N+]([O-])c1ccc(C[n+]2ccc3ccc(O)cc3c2)o1 | 0.465 | -0.893 (inactive) | -0.815 (inactive) | -1.3 (inactive) | 1.29 | 0.0857 | 0.244 | 1.07 | 0.841 | 0.653 (inactive) | -0.283 | 1.08 (inactive) | -0.678 (inactive) | -0.859 (inactive) | -1.53 (inactive) | 0.829 | -0.94 (inactive) | -1.09 (inactive) | -0.424
2 | CO[C@H]1COC(=O)[C@@H](Cc2ccccc2)NC(=O)[C@@H](C)COC(=O)CC=C[C@@H]1C | -0.0866 | 0.7 (inactive) | 8.02 (active) | -0.445 (inactive) | -0.282 | -0.263 | 0.379 | -0.0112 | 1.02 | 0.428 (inactive) | -0.0573 | -0.224 (inactive) | -0.204 (inactive) | -0.234 (inactive) | -0.481 (inactive) | -0.003 | -0.246 (inactive) | 0.937 (inactive) | 0.264
3 | COc1ccc([Si](C)(C)[C@H]2[C@H](CCO)O[C@@]3(C(=O)N(Cc4ccccc4)c4ccc(N5C(=O)c6cccc7cccc5c67)cc43)[C@@H]2C)cc1 | -0.234 | -5.81 (inactive) | 4.04 (inactive) | -1.36 (inactive) | -0.3 | -0.0791 | -0.144 | 0.0743 | 0.145 | 1.85 (inactive) | -0.105 | 3.41 (inactive) | 2.34 (inactive) | 1.36 (inactive) | 1.65 (inactive) | 0.314 | -1.35 (inactive) | 0.163 (inactive) | 0.513
4 | NC(=O)NCC#Cc1ccc2c(c1)[C@]1(C(=O)N2)[C@H](C(=O)N2CCCCCCC2)[C@H]2C(=O)O[C@H](c3ccccc3)[C@H](c3ccccc3)N2[C@@H]1c1ccccc1OCCO | 1.58 | -0.481 (inactive) | -0.348 (inactive) | -1.18 (inactive) | 3.38 | 2.01 | 1.73 | 1.53 | 0.81 | 1.43 (inactive) | 2.79 | 0.833 (inactive) | 0.483 (inactive) | 1.8 (inactive) | 0.148 (inactive) | 0.421 | 2 (inactive) | 1.36 (inactive) | 0.881
5 | Cc1ccc(N2C(=O)c3ccccc3[C@@H](C(=O)NCc3ccccc3)[C@@H]2c2ccc(CO)cc2)nc1 | 0.0687 | -1.54 (inactive) | -0.0888 (inactive) | -1.02 (inactive) | -0.524 | 0.0028 | 0.628 | 0.276 | 0.311 | 1.85 (inactive) | 0.26 | 2.1 (inactive) | -0.349 (inactive) | -0.199 (inactive) | -0.509 (inactive) | -1.72 | -0.109 (inactive) | 1.03 (inactive) | 0.298
6 | O=C1c2ccccc2[C@](Cc2ccccc2I)(C(=O)NCC(F)(F)F)[C@H](c2ccc(CO)cc2)N1Cc1ccccc1C(F)(F)F | 0.12 | -0.254 (inactive) | -0.438 (inactive) | -0.112 (inactive) | 0.59 | -0.268 | 0.305 | 0.245 | 0.137 | 1.37 (inactive) | -0.597 | 2.78 (inactive) | 0.55 (inactive) | 0.564 (inactive) | 0.449 (inactive) | 0.179 | 1.27 (inactive) | 0.605 (inactive) | 2.32
7 | C=CCNC(=O)[C@@H]1[C@H]2C(=O)O[C@H](c3ccccc3)[C@H](c3ccccc3)N2[C@H](c2ccc(OCCO)cc2)[C@@]12C(=O)N(C(=O)OCCOC)c1ccc(C#CC3(O)CCCCCC3)cc12 | 0.281 | -6.19 (inactive) | -0.87 (inactive) | -1.59 (inactive) | 0.788 | 0.167 | 0.42 | 0.469 | 1.1 | 2.62 (inactive) | 0.372 | 5.36 (inactive) | 2.14 (inactive) | 0.539 (inactive) | 0.761 (inactive) | 3.82 | 1.03 (inactive) | 0.845 (inactive) | -1.14
8 | CO[C@H]1COC(=O)[C@H](C)COC(=O)[C@H](Cc2ccccc2)NC(=O)CC=C[C@H]1C | 0.265 | -0.441 (inactive) | 0.707 (inactive) | -0.872 (inactive) | -0.0705 | 0.286 | 0.715 | -0.121 | 1.61 | 0.261 (inactive) | 0.351 | 0.341 (inactive) | -1.39 (inactive) | 0.743 (inactive) | -1.83 (inactive) | 0.376 | -0.823 (inactive) | 0.901 (inactive) | -0.0208
9 | COCCOC(=O)N1C(=O)[C@@]2(c3cc(C#CCNC(N)=O)ccc31)[C@H](c1ccc(OCCO)cc1)N1[C@H](c3ccccc3)[C@H](c3ccccc3)OC(=O)[C@H]1[C@@H]2C(=O)N1CCCCCCC1 | 0.148 | -2.36 (inactive) | -0.0566 (inactive) | -1.91 (inactive) | 0.34 | 0.325 | 0.0499 | 0.576 | 0.932 | 1.92 (inactive) | 1.16 | 1.96 (inactive) | 0.568 (inactive) | 0.465 (inactive) | -0.737 (inactive) | 1.01 | 2.38 (inactive) | 1.22 (inactive) | 0.765
